Measured values as given in PubChem BioAssay.
Where “and” joins values, the source holds several entries; their conditions need not be identical. Equal values may be shown once. Calls of active or inactive are those of the source. Unless noted, no stated cut-off is given here; in the data, active means parasite load remaining mostly below about 12% (no sharp cut-off); inactive means mostly above about 10%.

Tests used:
[1] = stimulators of nuclear beta-catenin in C2C12, primary screen, imaging, WNT3A-conditioned medium, mouse C2C12, NPC library (AID 1117326; in the data active means nuclear beta-catenin stimulation mostly above about 4.2%, no sharp cut-off; inactive means mostly below about 10%); settings: stronger effect = higher value
[2] = stimulators of insulin release from INS-1E, primary screen, cell-based, 5 mM glucose, NPC library (AID 1117329;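 active means compound raises insulin release from rat beta cells at 5 mM glucose, no numeric limit stated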); settings: rat INS-1E insulin secretion, at 10 µM, stronger effect = higher value
[3] = growth inhibition of GSK3B-pretreated HCT116 cells – cell-based, CellTiter-Glo, 0.2 to 20 µM (AID 1117336;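 active means compounds lowering colon cancer cell viability after pretreatment blocking the GSK3B kinase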); settings: HCT116 viability after GSK3B inhibitor, at 20 µM, stronger effect = higher value
[4] = inhibition of endothelial tube formation, primary screen, imaging, VEGF stimulated, CD31 staining, tube area, NPC library (AID 1117340;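 active means compound that reduces growth-factor-driven endothelial tube area in a mixed cell culture, no cutoff stated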); settings: VEGF-stimulated ADSC/ECFC co-culture, at 10 µM, stronger effect = higher value
[5] = glucagon-like peptide 1 release enhancers, primary assay, NCI-H716 cell line, NPC library (AID 1117341;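 active means compound raises GLP1 secretion from the human gut endocrine cells, with no numeric limit stated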); settings: NCI-H716 cells, at 10 µM, stronger effect = higher value
[6] = HCT116 colon cancer cell growth inhibition, primary screen, CellTiter-Glo luminescence, NPC library (AID 1117342;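 active means compounds that lower survival of HCT116 colon cancer cells in the luminescence readout, no numeric limit stated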); settings: at 20 µM (top of the series)
[7] = CellTiter-Glo luminescent readout of SW480 viability loss, NPC library primary (AID 1117343;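 active means compounds that lower viability of the colon cancer cells in the luminescence readout, with no numeric limit stated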); settings: CellTiter-Glo luminescence; at 20 µM (top of the series) unless noted
[8] = decreased DLD-1 cellular survival, CellTiter-Glo luminescent readout, NPC compound collection, primary HTS (AID 1117346;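 active means compounds that lower survival of DLD-1 colon cancer cells in the luminescence readout, no cutoff given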); settings: DLD-1 viability, CellTiter-Glo luminescence; at 20 µM (top of the series)
[9] = differential killing of epithelial or mesenchymal cells, primary screen, imaging, PC-3E GFP, TEM4-18 mCherry, co-culture (AID 1345086;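 active means compounds killing one labelled cell type while sparing the other, by normalised counts and ratio limits, not self-fluorescent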;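 on all read-outs here: cells exposed to compound for 72 h before imaging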;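 on red/green cell ratio (normalised): normalised mesenchymal count divided by normalised epithelial count so high means epithelial killing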); settings: imaging cell counts, at 1 µM; for red/green cell ratio (normalised): actives lie on both sides, counts scaled to control wells, 1 = unselective
[10] = sensitizers of A549 cells to miR-34 induction, primary screen, imaging, A549 dox-inducible miR-34, nuclei and caspase counts (AID 1347080;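 active means compounds whose cell count with miR-34 switched on is under 0.7 times the count with it off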); settings: A549 miR-34 inducible, Hoechst nuclei count, 48 h
[11] = biological target: NAD(+) hydrolase SARM1 (Homo sapiens) (UniProt Q6SZW1); experiment: SARM1 TIR NADase inhibitors, cell lysate, NAD-Glo luminescence (AID 1508614;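 active means compound whose remaining NAD level is above about 45 nM, limit read from the data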); settings: SAM-TIR HEK293T lysate NADase, at 1 µM, stronger effect = higher value
[12] = hESC survival regulators, cell-based (AID 493140; call rule not given here;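 further: cells exposed to compounds for four days before counting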); settings: human embryonic stem cell survival screen; stronger effect = higher value
[13] = liver-stage malaria parasite growth inhibition, primary screen, cell-based, HepG2, luciferase luminescence, HepG2 viability (AID 624349);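 further: 100% = mean of DMSO negative control wells on the same plate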; settings: P. berghei liver stage in HepG2, luciferase luminescence, concentration not given here; parasite load remaining: stronger effect = lower value; viability: measured here: HepG2 viability without parasites
[14] = survival rescue of mitochondrial mutant cells in low glucose, primary screen, MELAS cybrids, Rieske KO mouse fibroblasts, CellTiter-Glo (AID 1508586;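 active means mean z-score across replicates of 1.96 or higher in either the MELAS or the Rieske mutant cell line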;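 further: z relative to plate mean and SD of compound and empty wells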)
[15] = measured here: epithelial PC-3E GFP cell survival
[16] = measured here: mesenchymal TEM4-18 mCherry cell survival
[17] = stronger effect = lower value, cell number ratio, induced over uninduced
[18] = measured here: relative caspase fold change +Dox/-Dox
[19] = measured here: total cells with miR-34 induction, stronger effect = lower value
[20] = measured here: total cells without miR-34 induction
[21] = MELAS cybrid survival, CellTiter-Glo 48 h, stronger effect = higher value
[22] = Rieske KO mouse fibroblast survival, CellTiter-Glo 72 h

Chain of NAD(+) hydrolase SARM1 (Homo sapiens) (Q6SZW1 whole entry, looked up): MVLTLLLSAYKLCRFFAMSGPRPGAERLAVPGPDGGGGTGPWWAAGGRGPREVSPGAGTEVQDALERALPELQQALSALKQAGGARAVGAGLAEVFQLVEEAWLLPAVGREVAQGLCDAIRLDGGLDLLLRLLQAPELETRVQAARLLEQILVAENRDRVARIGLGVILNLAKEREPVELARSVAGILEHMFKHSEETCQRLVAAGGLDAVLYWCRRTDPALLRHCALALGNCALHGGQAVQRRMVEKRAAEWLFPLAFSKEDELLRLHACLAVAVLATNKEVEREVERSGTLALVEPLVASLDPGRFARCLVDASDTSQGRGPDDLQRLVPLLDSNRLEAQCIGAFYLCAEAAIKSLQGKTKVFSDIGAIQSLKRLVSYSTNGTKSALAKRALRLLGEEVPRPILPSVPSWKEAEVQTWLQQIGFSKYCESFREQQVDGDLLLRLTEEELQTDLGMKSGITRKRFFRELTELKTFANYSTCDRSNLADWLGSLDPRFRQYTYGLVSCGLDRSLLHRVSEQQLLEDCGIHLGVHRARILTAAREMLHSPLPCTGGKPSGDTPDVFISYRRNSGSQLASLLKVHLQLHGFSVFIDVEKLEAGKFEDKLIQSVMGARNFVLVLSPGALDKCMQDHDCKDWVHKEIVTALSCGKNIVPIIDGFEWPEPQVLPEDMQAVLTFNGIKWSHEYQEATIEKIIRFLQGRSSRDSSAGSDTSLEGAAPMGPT

In the case of `S=C=Nc1ccc(N=C=S)cc1`, the nuclear beta-catenin stimulation ([1]; at 10 µM) is reported as 16.4% (inactive), the nuclear beta-catenin stimulation ([1]; stimulation, at 2 µM) is reported as -0.1% and the insulin secretion stimulation [2] is reported as 3.2% (inactive). For the same molecule, the viability decrease [3] was 77.2% (active), the tube area decrease [4] was 100% (active) and the GLP1 secretion stimulation [5] was -3.9% (inactive). The inhibition of viability [6] was 57% (active), the viability decrease (inhibition) [7] was 73.5% (active) and the viability decrease (inhibition) [8] was 81.3% (active). The red/green cell ratio (normalised) [9] was 0.76 (inactive), the normalised cell number [9, 15] was 1.12 and the normalised cell number [9, 16] was 0.86. The fold change [10, 17] was 0.826 (inactive), the fold change [10, 18] was 1.4 and the cell count [10, 19] was 7160. For the same molecule, the cell count [10, 20] was 8680 and the remaining NAD [11] was 10 nM (inactive).

With `CCN1C(=O)NC(c2ccccc2)C1=O` (configuration not stated) the survival [12] was 2.42 (inactive), the parasite load remaining [13] was 83.9% (inactive) and the viability [13] was 100%. For the same molecule, the nuclear beta-catenin stimulation ([1]; at 10 µM) was -2.4% (inactive), the nuclear beta-catenin stimulation ([1]; stimulation, at 2 µM) was -0.9% and the insulin secretion stimulation [2] was -1% (inactive). For the same molecule, the viability decrease [3] was -5.5% (inactive), the tube area decrease [4] was -23% (inactive) and the GLP1 secretion stimulation [5] was 7% (inactive). The inhibition of viability [6] was -1% (inactive), the viability decrease (inhibition) [7] was 2.2% (inactive) and the viability decrease (inhibition) [8] was 8.6% (inactive). For the same molecule, the red/green cell ratio (normalised) [9] was 0.92 (inactive), the normalised cell number [9, 15] was 1.08 and the normalised cell number [9, 16] was 1. For the same molecule, the fold change [10, 17] was 0.858 (inactive), the fold change [10, 18] was 1.11 and the cell count [10, 19] was 8830. The cell count [10, 20] was 10300, the z-score [14, 21] was 0.723 (inactive) and the z-score [14, 22] was 0.79. For the same molecule, the remaining NAD [11] was 10 nM (inactive).

For `CCCCCCC[N+](CC)(CC)CCCCc1ccc(Cl)cc1`, the survival [12] was 0.5 (inactive), the parasite load remaining [13] was 34.3% (inactive) and 96.8% (inactive) and the viability [13] was 48.5% and 90.6%. For the same molecule, the nuclear beta-catenin stimulation ([1]; at 10 µM) was 1.5% (inactive), the nuclear beta-catenin stimulation ([1]; stimulation, at 2 µM) was 0.5% and the insulin secretion stimulation [2] was 1% (inactive). The viability decrease [3] was 95.1% (active), the tube area decrease [4] was 83.4% (active) and the GLP1 secretion stimulation [5] was 7.2% (inactive). The inhibition of viability [6] was 79.1% (active), the viability decrease (inhibition) [7] was 60.9% (active) and the viability decrease (inhibition) [8] was 75.4% (active). For the same molecule, the red/green cell ratio (normalised) [9] was 0.92 (inactive), the normalised cell number [9, 15] was 0.97 and the normalised cell number [9, 16] was 0.89. For the same molecule, the fold change [10, 17] was 0.718 (inactive), the fold change [10, 18] was 1.54 and the cell count [10, 19] was 6720. The cell count [10, 20] was 9350, the z-score [14, 21] was -3 (inactive) and the z-score [14, 22] was -0.71.

In the case of `NCCc1ccn[nH]1`, the survival [12] is reported as 17.5 (inactive), the parasite load remaining [13] is reported as 35.3% (inactive) and 97.6% (inactive) and the viability [13] is reported as 49.8% and 93.1%. The nuclear beta-catenin stimulation ([1]; at 10 µM) was 1% (inactive), the nuclear beta-catenin stimulation ([1]; stimulation, at 2 µM) was 0.9% and the insulin secretion stimulation [2] was -1.5% (inactive). The viability decrease [3] was -5% (inactive), the tube area decrease [4] was -21.4% (inactive) and the GLP1 secretion stimulation [5] was 1.1% (inactive). For the same molecule, the inhibition of viability [6] was -8.9% (inactive), the viability decrease (inhibition) [7] was 12.5% (inactive) and the viability decrease (inhibition) [8] was -9.4% (inactive). For the same molecule, the red/green cell ratio (normalised) [9] was 0.76 (inactive), the normalised cell number [9, 15] was 1.25 and the normalised cell number [9, 16] was 0.95. The fold change [10, 17] was 0.91 (inactive), the fold change [10, 18] was 1.36 and the cell count [10, 19] was 9040. For the same molecule, the cell count [10, 20] was 9920, the z-score [14, 21] was 0.417 (inactive) and the z-score [14, 22] was 0.115. The remaining NAD [11] was 10 nM (inactive).
